The structures appear in SMILES notation. Values without a mark were called inactive.

In the assay the test system is Vero E6 infected with SARS-CoV-2. Briefly: inhibition of SARS-CoV-2 cytopathic effect; higher = more antiviral protection, active = above 15. The conditions noted are these: 10000 nM; 48 h. On the technique in general: Protection from cytopathic effect is a common read-out in antiviral testing.
In the case of `NC(=O)c1ncn([C@@H]2O[C@H](CO)[C@@H](O)[C@H]2O)c1N` [acadesine], the “inhibition of SARS-CoV-2 cytopathic effect” value (from here on “inhibition”) was -1.3%.

Take `NCc1cc(O)no1` [muscimol]: the “inhibition” value was 0.49%. With `CCCn1c(=O)c2nc(C34CC5CC(CC3C5)C4)[nH]c2n(CCC)c1=O`, the “inhibition” value was 1.25%. The same measure for `CCCCNNC(=O)c1ccc(Br)cc1`: -5.28%. The same measure for `CC(=O)C1=C(O)[C@@H]2[C@H]3c4c[nH]c5cccc(c45)C[C@H]3C(C)(C)N2C1=O` [cyclopiazonic-acid]: 14.2%; for `C=CCN1CC[C@]23c4c5ccc(O)c4O[C@H]2/C(=N/NC(=O)c2ccccc2)CC[C@@]3(O)[C@H]1C5` [naloxone-benzoylhydrazone]: 0.69%; for `CC(C)(C)C(=O)/C(=N/c1ccc(Cl)cc1)NNc1ccc(Cl)cc1`: -7%.

As for `O=C(Nc1ncc(SCCN2CCCC2)s1)[C@]1(c2ccc(S(=O)(=O)C3CC3)cc2)C[C@H]1C1CCCCC1`, the “inhibition” value is -5.6%. The same measure for `CC(C)(C)NCC(O)c1cc(O)cc(O)c1` (stereo not given): -0.76%; for `C#C[C@]1(O)CC[C@H]2[C@@H]3CCc4cc(O)ccc4[C@H]3CC[C@@]21C`: 7.74%. As for `CCn1cc(C(=O)O)c(=O)c2cnc(N3CCCC3)nc21` [piromidic-acid], the figure is -1.75%; as for `C=CC(=O)Nc1cccc(Nc2nc(Nc3ccc(N4CCN(C(C)=O)CC4)cc3OC)ncc2C(F)(F)F)c1` [rociletinib], -11.9%. The same measure for `CCOc1nc2cccc(C(=O)OCc3oc(=O)oc3C)c2n1Cc1ccc(-c2ccccc2-c2noc(=O)[nH]2)cc1` [azilsartan-medoxomil]: -0.28%; for `CC[C@@](C)(Nc1ccnc(-c2c[nH]c3ncccc23)n1)C(=O)NCC(F)(F)F` [decernotinib]: 2.32%; for `CNC(=N)NC(=O)Nc1c(C)cccc1C` [lidamidine]: -2.49%. As for `CCCC[P+](CCCC)(CCCC)Cc1ccc(NC(=O)[C@H](Cc2ccc3ccccc3c2)N/C(=N/C2CCCCC2)NC2CCCCC2)cc1`, the “inhibition” value was -2.72%.

Regarding `Cc1cc(CN)cc(C)c1NC(=O)c1ccc(-c2cc(Cl)ccc2Cl)o1`, the “inhibition” value is 66.2% (active). Take `N#C/C(=C1/SCC(c2ccccc2Cl)S1)n1ccnc1` (stereo not given) [lanoconazole]: the “inhibition” value is 0.48%.

In the case of `CCOCc1nc2c(N)nc3ccccc3c2n1CC(C)(C)O` [resiquimod], the “inhibition” value was -1.23%. As to `CCCCc1nc(Cl)c(C(=O)O)n1Cc1ccc(-c2ccccc2-c2nn[nH]n2)cc1` [carboxylosartan], the “inhibition” value was 0.68%. In the case of `CN1CCN(C(=O)c2cc3cc(Cl)ccc3[nH]2)CC1`, the “inhibition” value was -1.13%. Consider `Nc1nccc(/C=C/c2ccccc2)n1`, for which the “inhibition” value is 2.05%. The same measure for `C[C@]12CC[C@@H]3c4ccc(OS(=O)(=O)O)cc4CC[C@H]3[C@@H]1CCC2=O` [estropipate]: -6.12%; for `CC(=O)[O-].CC(=O)[O-].N.NC1CCCCC1.[Cl-].[Cl-].[Pt+4]` [satraplatin]: 23.8% (active). As for `c1ccc(CCNc2nc(-c3ccccc3)cs2)cc1` [fanetizole], the “inhibition” value is 1.58%.

As for `Nc1nc(N)c2nc(-c3cccc(O)c3)cnc2n1`, the “inhibition” value is -1.39%. The same measure for `CN1CCCCC1Cn1cc(C(=O)c2cc([N+](=O)[O-])ccc2I)c2ccccc21` (stereo not given): 4.92%; for `CC(O)(P(=O)(O)O)P(=O)(O)O` [etidronic-acid]: 0.13%.

Consider `Cc1cc2cc3c(C)cc(=O)oc3c(C)c2o1` [trioxsalen], for which the “inhibition” value is -0.06%. With `Cc1cc(Cn2nnc3c(-c4ccco4)nc(N)nc32)ccc1N` [vipadenant], the “inhibition” value was 0.65%. On to `CC(=O)SC[C@@H](C)C(=O)N1CCC[C@H]1C(=O)N[C@@H](Cc1ccccc1)C(=O)O` [alacepril], for which the “inhibition” value is -0.44%. As for `C[C@@H]1CC[C@@]2(OC1)O[C@H]1C[C@H]3[C@@H]4CC=C5C[C@@H](O)CC[C@]5(C)[C@H]4CC[C@]3(C)[C@H]1[C@@H]2C` [diosgenin], the figure is -1.29%; as for `Cc1c(Cc2ccc3ccccc3n2)c2cc(F)ccc2n1CC(=O)O`, -2.21%; as for `Nc1ccc2ncnc(NCCc3ccc(Oc4ccccc4)cc3)c2c1`, -4.62%. As for `CC(C)C(=O)Nc1ncc(-c2cc(C(F)F)nn2-c2c(Cl)cccc2Cl)s1`, the “inhibition” value was -5.83%.

These data come from the supplement of paper PMC13380429.
